Tests used:
[1] = molecular target: T1, Aspartate--tRNA(Asp/Asn) ligase (Mycobacterium tuberculosis (strain ATCC 25618 / H37Rv)) (UniProt P9WFW3); experiment: Assay for Asp RNA synthetase-1 from Mycobacterium tuberculosis; assay type: functional; design: scale not given: direction of the effect not stated beside the values; conditions: 30 µM; also: in the data most compounds retested in dose-response had high values
T1 sequence (whole entry): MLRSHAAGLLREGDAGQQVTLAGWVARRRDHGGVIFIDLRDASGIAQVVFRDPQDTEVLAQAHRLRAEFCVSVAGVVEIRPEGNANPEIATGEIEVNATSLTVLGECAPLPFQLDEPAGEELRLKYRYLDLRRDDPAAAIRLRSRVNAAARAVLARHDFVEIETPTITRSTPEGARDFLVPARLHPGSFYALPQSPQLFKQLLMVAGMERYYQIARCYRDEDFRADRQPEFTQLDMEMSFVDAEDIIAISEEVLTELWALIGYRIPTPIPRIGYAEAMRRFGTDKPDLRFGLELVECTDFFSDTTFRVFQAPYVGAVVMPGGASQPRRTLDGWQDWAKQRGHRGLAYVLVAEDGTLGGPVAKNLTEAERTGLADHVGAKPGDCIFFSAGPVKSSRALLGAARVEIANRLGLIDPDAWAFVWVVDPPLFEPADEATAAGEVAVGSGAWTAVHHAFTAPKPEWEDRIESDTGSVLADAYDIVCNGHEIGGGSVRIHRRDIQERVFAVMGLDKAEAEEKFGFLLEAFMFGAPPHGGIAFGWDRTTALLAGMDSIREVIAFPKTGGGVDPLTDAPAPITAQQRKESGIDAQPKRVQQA

[2] = molecular target: Shiga toxin 2 (Escherichia coli O157:H7) (UniProt P09385+P09386); experiment: E. coli 0.157:H7 Shiga Toxin SOP - stx2 screening assay; assay type: functional; design: scale not given: direction of the effect not stated beside the values; conditions: 30 µM

| Structure (SMILES) | Percent Effect [1] [%] | Percent Effect [2] [%] |
| --- | --- | --- |
| Cn1cc(C(=O)N2CCCC(n3cccn3)C2)c2ccccc21 (configuration not stated) | -0.132 | -6.71 |
| COc1ccccc1CC(=O)N1CCC(NCc2c[nH]nc2C)CC1 | 4.54 | 17.4 |
| CC(C)C1CN(c2ncccn2)CCC(=O)N1Cc1ccc(F)cc1 (configuration not stated) | 3.51 | 3.8 |
| CCn1cnnc1CNC(=O)N1CCN(c2cccs2)CC1 | -5.34 | -43.6 |
| COc1cccc(CC(=O)N2CCc3ncnc(NC(C)C)c3CC2)c1 | -0.351 | -3.19 |
| O=C(CN1CCCCC1Cn1cncn1)NCCc1ccc(F)cc1 (configuration not stated) | 3.25 | -5.15 |
| CC(C)CN1CCC2(C=C(C(=O)N3CCCC3)c3ccccc32)CC1 | 0.582 | -8.02 |
| Cc1cnc2c(S(=O)(=O)NCC3CCS(=O)(=O)C3)cccc2c1 (configuration not stated) | 3.04 | -5.77 |
| O=C(NCC1CC1)C1=NOC2(CCN(S(=O)(=O)c3cccs3)C2)C1 (configuration not stated) | 2.15 | -4.25 |
| CC(C)n1cc(CN2CCCN(C(=O)c3cc(Cl)c[nH]3)CC2)cn1 | 5.29 | 3.9 |
| Cc1nc(C)n(CC2CCCN2Cc2nc(N)c3ccccc3n2)n1 (configuration not stated) | -1.84 | -29.4 |
| COc1ccc(CNC(=O)N(Cc2ccc(F)cc2F)C2CC2)cn1 | -9.17 | -13 |
| O=C(CCCOc1ccc(F)cc1)N1CCCC(n2cccn2)C1 (configuration not stated) | -0.115 | 7.54 |
| O=C(NCc1cc[nH]n1)NC1CCCN(c2ncccn2)C1 (configuration not stated) | -4.43 | -3.98 |
| CC(C)CNC(=O)[C@H]1CCS(=O)(=O)[C@@H]2CN(Cc3ccc(Cl)cc3)C[C@H]12 | -0.0704 | -5.7 |
| CCn1cc(NC(=O)C2CCN(Cc3noc(C(C)C)n3)CC2)cn1 | 1.21 | -21.2 |
| COCC1CN(Cc2ccc(C)o2)Cc2ncn(CC3CC3)c21 (configuration not stated) | -3.92 | -13.7 |
| c1cc(CNCC2OCCc3cn(CC4CCOCC4)nc32)ccn1 (configuration not stated) | 4.2 | -5.21 |
| CCS(=O)(=O)CC(=O)NC(c1ccccc1)C1CCCCC1 (configuration not stated) | 3.23 | 7.43 |
| CNCC(=O)N1CCCC(c2cccc(Nc3nc(C)cc(C)n3)n2)C1 (configuration not stated) | 3.29 | -1.86 |
| O=C(Cc1n[nH]c2ccccc12)N1CCC(Nc2cccnn2)CC1 | 2.78 | -16.9 |
| Cc1nocc1C(=O)N1CCc2c(CN(C)C(C)C)n[nH]c2C1 | 0.866 | 3.98 |
| COc1cccc(C)c1C(=O)N1C[C@@H](CN(C)C)[C@@H](CO)C1 | 0.951 | -14.7 |
| CC(C)C1CN(C(=O)c2nccnc2N)CCS1 (configuration not stated) | 13 | -15.2 |
| Cn1cc(C(=O)NC[C@@H]2OC[C@H]3CN(S(C)(=O)=O)CC[C@H]32)cn1 | 0.41 | -26.8 |
| CN(C)Cc1cnc2n1CCN(Cc1ccsc1)CC2 | -5.79 | -3.72 |

| Structure (SMILES) | Percent Effect [1] [%] | Percent Effect [2] [%] |
| --- | --- | --- |
| Cn1nc(C2CCCN(C(=O)CO)C2)cc1O (configuration not stated) | 3.92 | 10.4 |
| COc1ccc(CN2C[C@H](OCC3CCOCC3)[C@H]3COC[C@H]32)cc1 | -1.6 | 1.49 |
| Cc1ncc(CN(C)CC2CCCN2c2cccnn2)s1 (configuration not stated) | 3.27 | 9.48 |
| Cc1ccc2nc(C3CCN(CCO)CC3)nn2c1 | 2.18 | -3.64 |
| Cc1ccccc1C(=O)N1CCC(n2nnc3cc(F)ccc32)CC1 | -5.01 | -1.06 |
| N#CCCCS(=O)(=O)N1CCCC1CC(=O)c1cccs1 (configuration not stated) | 0.747 | 12 |
| O=C(CCC1CCCO1)NS(=O)(=O)c1ccc(Cl)cc1 (configuration not stated) | -1.43 | 21.6 |
| COc1ccc(C2=CCN(C(=O)CN(C)Cc3ccoc3)CC2)cc1 | -8.11 | -67.5 |
| CC(Cn1ccnc1)NC(=O)N1CCN(Cc2cccnc2)CC1 (configuration not stated) | 0.189 | 6.15 |
| Cc1nc(CN2CCCN(C(=O)C3(C#N)CCCCC3)CC2)cs1 | 1.34 | 11.8 |
| Cc1ccc(NC(=O)Nc2cnc(N3CCN(C)CC3)nc2)c(Cl)c1 | -3.19 | -20.4 |
| CCN(CC)Cc1ccc(C(=O)N2CCN(CC(C)O)CC2)cc1 (configuration not stated) | 0.607 | 8.97 |
| CC(C)c1nc2n(n1)CC(NCc1nc(-c3cccnc3)no1)CC2 (configuration not stated) | -2.88 | -31.5 |
| Cc1ccc(CN2CCCC3(CCN(S(=O)(=O)N(C)C)C3)C2)o1 (configuration not stated) | 0.162 | 10.6 |
| c1ccc(Cn2cccn2)c(CNCC2CNc3ccnn3C2)c1 (configuration not stated) | 1.88 | -40.7 |
| O=C(CCc1nc2cccnc2[nH]1)Nc1cccnc1 | -1.77 | -77.4 |
| Fc1cccc(Oc2ccc(CNCC3CNc4ccnn4C3)cn2)c1 (configuration not stated) | -6.37 | -101 |
| CCOc1cc(C)nc(N2CCN(C(=O)CC)CC2)n1 | 0.408 | 12.8 |
| CC(=O)N1CCCN(C(=O)CCc2c(C)noc2C)CC1 | -5.26 | 2.24 |
| COC(=O)c1cccn1C1CCN(C(=O)c2cc(F)ccc2F)CC1 | 1.88 | 19.6 |
| O=C(CC1CCCCC1)N1CCN(C(=O)NCc2ccccn2)CC1 | 2.1 | 20.8 |
| Cc1cc(OCC(=O)N2CCCC(c3ccn[nH]3)C2)no1 (configuration not stated) | -5.07 | 2.75 |
| CCc1nc(C2CCCN(C(=O)CCn3ccccc3=O)C2)no1 (configuration not stated) | -0.767 | 7.71 |
| CCc1nc2n(n1)CC(Nc1cc(C)nc3ncnn13)CC2 (configuration not stated) | -4.28 | 2.96 |
| Cc1nc(CN2C(=O)C[C@@H]3[C@@H]2CCN3C(=O)C2CCOCC2)cs1 | -2.3 | -52.6 |
| c1coc(-c2nnc(CN3CCOC(Cn4cccn4)C3)o2)c1 (configuration not stated) | -4.34 | 3.23 |

| Structure (SMILES) | Percent Effect [1] [%] | Percent Effect [2] [%] |
| --- | --- | --- |
| Cc1cnn(CCC(=O)N2CCCN(c3ncccc3C#N)CC2)c1 | -6.54 | -34.1 |
| CC(=O)N1CCCN(C(=O)NCCc2cc(Cl)cc(Cl)c2)CC1 | -1.44 | -10 |
| CN(Cc1cccc(O)c1)CC1CCCN(CCc2ccc(Cl)cc2)C1 (configuration not stated) | 4.47 | -33.8 |
| COCCN1CCc2cc(C(=O)N(C)C)c(NCC3CC3)nc2CC1 | 0.183 | 0.232 |
| COc1cc(NC(=O)c2cc(C)sc2C)c(C(=O)N(C)C)cc1OC | 7.46 | -44.2 |
| Cc1cc2c(=O)n3c(nc2s1)CCN(Cc1ccncc1)CC3 | -2.01 | -22.9 |
| CC(Cn1ccnc1)NC(=O)C1(c2ccc(F)cc2)CC1 (configuration not stated) | -1.46 | 2.06 |
| c1cnc(-c2nc(CN3CCOC(Cn4cncn4)C3)cs2)nc1 (configuration not stated) | 9.26 | 18.3 |
| CC(C)C(NC(=O)NCC1(CO)CC1)c1nnc2n1CCC2 (configuration not stated) | -3.28 | 19.7 |
| Cc1cc(N2CCN(CCO)CC2)nc(-c2ccncc2)n1 | 1.26 | -27.4 |
| CCn1c(N)nc2cc(C(=O)NCCc3ccccc3C)cnc21 | 7.33 | -69.2 |
| Cc1nn(C)c(C)c1C1CCCN1Cc1cccc(C(N)=O)c1 (configuration not stated) | -1.14 | -1.22 |
| CCC(=O)N1CCC(c2nnc(Cn3cccn3)n2C2CC2)CC1 | -6.07 | -3.53 |
| O=C1NC(c2ccccc2)=N[C@@]12CC[C@@H]1CN(CC3CCOCC3)C[C@@H]12 | 1.31 | -0.652 |
| O=C(CC1CCCC1)NCCn1ccc(-c2ccccn2)n1 | -4.3 | -5.4 |
| O=C(NCCN1CCNCC1)c1c(O)c2ccccc2[nH]c1=O | -0.319 | -77.4 |
| CCOc1ccc(Cl)cc1C1CCCN1 (configuration not stated) | 3.74 | 5.67 |
| CC(C)c1cc(NC(=O)CN2CCc3ccccc3C2)on1 | -1 | -13 |
| CN1CCOC(CNC(=O)Cc2ccccc2F)C1 (configuration not stated) | -1.99 | -8.98 |
| O=C(Nc1ccnc(OC2CCOC2)c1)C1CCC1 (configuration not stated) | -4.32 | -20.1 |
| Cn1nc(C2CCCN(Cc3cccc(F)c3)C2)c2nccnc21 (configuration not stated) | -0.491 | 14.8 |
| O=C(c1cccnc1)N1CCCC2(CCN(c3ccsc3)C2=O)C1 (configuration not stated) | 7.21 | -14.1 |
| Cc1nn(C)c2c(NCc3ccccc3F)nc(C3CC3)nc12 | 12.5 | -20.5 |
| Cc1noc(C2CCCN(C(=O)c3ccc(Br)o3)C2)n1 (configuration not stated) | -2.54 | -8.47 |
| Cc1nc(C)n(CC2CCCN2CCOc2ccc(C#N)cc2)n1 (configuration not stated) | -3.28 | -0.486 |
| O=C(CCN1CCOC(Cn2cccn2)C1)NC1CCCC1 (configuration not stated) | -1.67 | -51.9 |

| Structure (SMILES) | Percent Effect [1] [%] | Percent Effect [2] [%] |
| --- | --- | --- |
| CC(C)(C)C(=O)NCCn1ccc(-c2ccncc2)n1 | -3.08 | -20 |
| CC(=O)N1CCC(C(=O)c2cc(C)cnc2N)CC1 | 0.75 | -6.78 |
| CC(CN1CCOCC1)NC(=O)NCc1ccc(Cl)s1 (configuration not stated) | 2.25 | -2.94 |
| CCCN1CCN(C(=O)c2cnccn2)[C@H]2CS(=O)(=O)C[C@H]21 | -3.33 | -11.3 |
| Cc1cc(C)c2cc(CNCc3ccccc3)c3nn(C)c(=O)n3c2c1 | -2.43 | -0.711 |
| O=C(Nc1cccnc1)[C@H]1C[C@@H]2CCN(c3nncs3)C[C@H]2O1 | -3.84 | -14 |
| CC[C@@H]1N(Cc2ccsc2)CCC[C@]12CCC(=O)N2CCOC | -5.67 | 7.49 |
| CCNC(=O)[C@@H]1C[C@H](NC(=O)c2cncnc2C)CN1CCCSC | -2.78 | -8.54 |
| CN(Cc1ccco1)C(=O)CN1CCCCC1Cn1cccn1 (configuration not stated) | -0.346 | -5.72 |
| O=C(c1ncccn1)N1C[C@H]2CCC[C@@]2(COCc2cccnc2)C1 | 1.54 | -6.19 |
| COc1cccc(COCC(=O)N2CCCC(n3ccnc3C)C2)c1 (configuration not stated) | -4.19 | -2.47 |
| CCCNC(=O)c1c(-n2cnnn2)sc2c1CCC2 | 1.26 | -42 |
| CNC(=O)c1cc2c(nc1NCC1CC1)CCN(S(=O)(=O)C1CC1)CC2 | 7.68 | -5.47 |
| COCCN1CC[C@@H]2OC[C@H](C(=O)NCc3cccs3)C[C@@H]2C1 | 2.37 | -14.7 |
| CC(NC(=O)c1nc(=O)[nH][nH]1)c1ccc(OCC2CC2)c(F)c1 (configuration not stated) | -2.07 | 5.49 |
| CCc1cc(NCCNc2cccnc2)n2nccc2n1 | 0.0112 | -5.46 |
| Cn1cc(C(=O)NC2CCN(Cc3ccn(C)c(=O)c3)CC2)cn1 | 1.68 | -28 |
| COc1ncnc2c1CCN(c1cc(C(F)(F)F)ncn1)CC2 | 3.67 | -1.32 |
| O=C(Cc1cccc(F)c1)N1CCCCC1c1ccn2ccnc2n1 (configuration not stated) | -2.63 | -7.82 |
| CC(=O)N1CCC(CN2CCN(Cc3nccn3C)C(C)C2)CC1 (configuration not stated) | 7.78 | 18.6 |
| CC(=O)NC1CCCN(C(=O)c2ccc(Br)cc2O)C1 (configuration not stated) | 2.34 | 19.3 |
| CCN(CC1CCOC1)C(=O)c1ccccc1NS(=O)(=O)CC (configuration not stated) | -4.47 | 33.3 |
| CN(Cc1cccc(F)c1)S(=O)(=O)N1CCOCC1 | -3.02 | 3.45 |

Reference: ChEMBL document CHEMBL3988442, “University of Dundee, Small-Polar-MMV Screening Library” (2021)
